GalR3 antagonist – antagonists of human GalR3 | O60755 | HEK293 GalR3-CNG cAMP membrane potential fluorescence; galR3 body fused to GalR1 C-terminus | inhibition, % at 3 µM | 360,000 tested, 0.44% active | AID 651719;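 active means inhibition above the screen-wide average plus 3 SD, cut at about 13% in these data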;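 further: forskolin and galanin both at EC90 stimulate the cells; cAMP rise reported by CNG channel membrane potential dye signal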
Target sequence (O60755 1-299 limits assumed): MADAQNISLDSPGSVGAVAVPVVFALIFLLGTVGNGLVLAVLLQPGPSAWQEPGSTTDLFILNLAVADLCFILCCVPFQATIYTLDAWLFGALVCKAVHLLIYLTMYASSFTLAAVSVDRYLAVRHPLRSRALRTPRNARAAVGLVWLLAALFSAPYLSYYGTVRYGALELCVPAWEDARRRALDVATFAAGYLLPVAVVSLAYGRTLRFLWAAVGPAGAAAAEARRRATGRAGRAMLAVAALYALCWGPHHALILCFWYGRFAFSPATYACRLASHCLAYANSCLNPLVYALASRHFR
Hsp70 act – switches on Hsp70 transcription; HeLa Hsp70 promoter luciferase reporter, luminescence; scaled: vehicle 0, proteasome-inhibitor control 100%; activation, % at 10 µM; 200,000 tested, 0.04% active;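 active means activation above the mean across all tested compounds plus 3 SD, cutoff set per campaign, cut at about 5.5% in these data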
FXN GAA850 act – frataxin GAA850 promoter activation; HEK293 lucGAA850 FXN promoter luciferase reporter, 24 h; percent of 10 µM SAHA response; activation, % at 6 µM; 360,000 tested, 0.56% active;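 active means activation above the average of all compounds screened plus 3 SD, cutoff fixed separately per campaign, cut at about 7.5% in these data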
HIF activator – HIF pathway transcriptional activation; U2OS HRE-luciferase reporter, luminescence; normalized: DMSO 0%, desferrioxamine 100%; activation, % at 7.5 µM (by protocol); 300,000 tested, 0.32% active;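 active means mean activation of at least 10% of the iron chelator positive control signal, with at least half of replicates also reaching 10%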
SMARCA2 act – SMARCA2 function activation, primary screen; AID 652017; 370,000 tested, 1% active; MG213 cells, MMTV-luciferase reporter, dexamethasone, overnight; activation, % at 9.1 µM; in the data active means activation above about 7.8%
SMARCA2 act conf – SMARCA2 activation, confirmation screen | shares compounds with SMARCA2 act | MG213 cells, MMTV-luciferase with dexamethasone, luminescence, overnight; MG213 cells expressing E1A, Rb sequestered; DMSO wells 0%, reference activator 100% | activation, % at 9.1 µM | 3,500 tested, 30% active;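 active means activation above its plate's cutoff, the mean activation of tested wells plus 3 SD, cut at about 7.9% in these data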
VP16 Luc act – counter-screen for SMARCA2 activators: GAL4-VP16 luciferase reporter activation | shares compounds with SMARCA2 act | HEK293 GAL4-VP16 pG5luc reporter, luciferase luminescence; scaled: DMSO wells 0%, SAHA wells 100% | activation, % at 9.1 µM | 3,500 tested, 41% active;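 active means activation above the solvent-only control well mean plus 3 SD, averaged across control plates, cut at about 5.2% in these data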
A number is an active result; n = inactive; x = no result shown. Most compounds without a hit are left out; they make up all but 2.2% or so of the library.

SMILES | GalR3 antagonist | Hsp70 act | FXN GAA850 act | HIF activator | SMARCA2 act | SMARCA2 act conf | VP16 Luc act
O=C(CCn1nnc(-c2cccs2)n1)N1CCCCC1 | x | x | x | x | 9.0 | n | n
CCC(CO)Nc1cccc2c1S(=O)(=O)N(Cc1cn(Cc3ccc(Cl)cc3)nn1)Cc1ccccc1O2 (stereo not given) | x | x | x | x | n | x | x
COc1cccc(CNS(=O)(=O)c2c(C)[nH]c(C)c2C(=O)N2CCCCC2)c1 | n | x | n | n | 13.4 | n | n
O=C(Nc1ccc2c(c1)OCO2)OC1CCC12CCCCC2 (stereo not given) | x | x | x | x | n | x | x
CCOc1ccc(NC(=S)NN2C(C)CCCC2C)cc1 (stereo not given) | n | n | n | n | n | x | x
CC(=O)Nc1ccc(C(=O)N/N=C/c2cccnc2)cc1 | n | n | n | n | n | x | x
Cc1ccc(C(=O)Nc2ccc(O)c(C(=O)O)c2)o1 | n | n | n | n | 9.3 | n | n
CC(C)(C)c1ccc2cccc(F)c2n1 | n | x | x | x | 9.4 | n | n
CCOc1ccc(NC(=O)NN2C(C)CCCC2C)cc1 (stereo not given) | n | x | n | n | 15 | n | n
COc1ccccc1C(=O)n1ccc2ccc(-c3ccc4ccn(Cc5ccccc5)c4c3)cc21 | x | x | x | x | n | x | x
O=C(O)C(=O)/C(=C\c1ccc([N+](=O)[O-])cc1)c1ccc2ccccc2n1 | n | n | n | n | 8.7 | n | 11
C(=C\c1ccccc1)/C=N/Nc1nncc(-c2ccccc2)n1 | n | n | x | n | n | x | x
COc1ccc(C(=O)NC2CC2)cc1OC1CCN(Cc2cc(C)c(C)cc2C)CC1 | n | x | n | n | 9.1 | n | n
Cc1nc(NC(=O)Nc2ccc(Cl)cc2)sc1C | n | n | n | n | 8.6 | n | 10
CCN1C(=O)[C@H]2[C@H]3CN=C(SCc4ccccc4)N3[C@@](C)(C(=O)OC)[C@H]2C1=O | n | x | n | x | n | x | x
COc1ccc(CCNc2ccc(N3C(=O)CC(C)C3=O)cc2[N+](=O)[O-])cc1 (stereo not given) | n | n | n | n | n | x | x
Cc1cc(-c2n[nH]c(=S)n2N=Cc2ccc(-c3ccccc3)cc2)n[nH]1 | x | x | x | x | n | x | x
COc1cccc2c1CCc1c-2nc2ccccc2c1C(=O)O | n | x | n | n | 11 | 8.2 | 5.9
O=C(NCCSc1ccccc1)c1ccccc1Cl | n | n | n | n | 8.7 | 8.7 | 8.8
COc1cccc(C(=O)Nc2cccc(-c3ccc(N4CCOCC4)nn3)c2)c1OC | n | x | n | n | 12.1 | 10.6 | 15.4
COc1ccc(CCC(=O)OCC(=O)Nc2sccc2C(N)=O)cc1 | n | x | n | x | n | x | x
O=C(Nc1nnc(SCC(=O)N2CCCc3ccccc32)s1)c1ccccc1 | n | n | n | n | 10.1 | n | 8.0
CC(C)N1Cc2nnn(Cc3ccc(F)cc3)c2-c2cc(F)ccc2S1(=O)=O | x | x | x | x | n | x | x
CN(C)[C@H]1CCN(c2cccc3c2S(=O)(=O)N2CC[C@@H](C2)O3)C1 | x | x | x | x | n | x | x
CC(C)c1ccc(NC(=O)COC(=O)C2CCCCC2)cc1 | n | x | n | x | 8.4 | n | n
SMILES | GalR3 antagonist | Hsp70 act | FXN GAA850 act | HIF activator | SMARCA2 act | SMARCA2 act conf | VP16 Luc act
CC(=O)c1cccc(NC(=O)c2cccc(NC(=O)c3ccco3)c2)c1 | n | x | n | n | n | x | x
CC(C)[C@H](CO)Nc1nc(NCc2ccc(S(N)(=O)=O)cc2)c2ncn(C(C)C)c2n1 | n | x | n | n | 10.2 | 7.9 | n
O=C(NCCc1ccccc1)c1ccc(Cl)c([N+](=O)[O-])c1 | n | n | n | n | 9.9 | n | 8.6
Cc1ccccc1NC(=O)COC(=O)c1cc[n+]([O-])cc1 | n | x | n | n | n | x | x
N#Cc1c(NC(=S)NC(=O)C2CCCC2)sc2c1CCCCC2 | n | n | n | n | 13.1 | n | n
CC1CC(NC(=O)/C=C/C(=O)O)CC(C)(C)C1 (stereo not given) | n | x | n | n | 10 | n | n
NC(=O)c1ccsc1NC(=O)c1ccc([N+](=O)[O-])o1 | n | x | n | x | 8.3 | 18 | n
c1ccc(CSc2nc3ncccn3n2)cc1 | n | x | n | x | 8.7 | 12 | 8.8
CCCCOc1ccc(-c2nc(-c3cccnc3)no2)cc1 | n | n | n | n | n | x | x
COc1ccc(OC)c(S(=O)(=O)N2CCCCC2C(=O)N2CCN(c3ccccc3F)CC2)c1 (stereo not given) | x | x | x | x | n | x | x
C=CCNC(=O)c1ccc2nc(Cc3ccc(OC)cc3)oc2c1 | n | x | n | n | n | x | x
Cc1ccnc2nc(C(=O)Nc3nc4ccccc4s3)nn12 | n | x | n | n | 10.9 | n | 11.2
c1ccc2[nH]c(-c3ccncc3)nc2c1 | n | n | n | n | 9.5 | n | n
COc1cccc(CNC(=O)COC(=O)c2nc(Cl)c(Cl)c(Cl)c2Cl)c1 | n | x | n | x | 16.8 | 25.9 | n
Cn1sc(NC(=O)c2ccc(Cl)cc2)nc1=O | n | n | n | n | 8.4 | n | 10.9
